Among the data in PubChem BioAssay (Tox21) are outcome and activity change, negative = cytotoxicity values, retold here.

Activity calls are given as the source filed them. Calls come from the whole dose curve; as a rule, active = well fitted cell-killing curve with a large enough effect in the repeat runs; inconclusive = weak or mixed curves, or effect the other way; inactive = flat fitted curve, though single readings scatter.
% is set by controls: 0 for no effect and ±100 for the full control effect.

The assay is described as follows: qHTS assay to identify small molecule HDAC inhibitors - cell viability counter screen (AID 1259365). Note: nearly all actives have a fitted effect of over 50% in size. To be noted: HCT-116 viability, CellTiter-Glo ATP luminescence, 2 h; series mostly up to 92.4 µM. The text has this: U.S. Tox21 Program National Center for Advancing Translational Sciences [NCATS] NIH Chemical Genomics Center [NCGC] U.S. Environmental Protection Agency [EPA] National Institutes of Environmental Health Sciences [NIEHS] National Toxicology Program [NTP] U.S. Food and Drug Administration [FDA] Tox21 Assay Overview: Histone deacetylases (HDACs) are a group of epigenetic enzymes that regulate gene expression by histone deacetylation. HDACs are capable of introducing epigenetic modifications and such aberrations contribute to the onset and progression of several human diseases, thus making HDACs a popular therapeutic target. For identifying endogenous class I/II HDAC inhibitors a homogenous, luminogenic HDAC I/II cell based assay was used to measure the relative activity of class I and II HDACs from cells. Wild type HCT-116 cells were used to screen Tox21 compound libraries for identifying class I/II HDAC inhibitors.
Tox21 Assay Protocol Summary: HCT-116 cells were dispensed at 1,500 per well in 5uL of culture medium into white solid bottom 1536-well plates (Greiner Bio-One, Monroe, NC) using a Multidrop Combi (Thermo Scientific, Waltham, MA) dispenser. The assay plates were incubated at 37 C and 5% CO2 for an overnight, and then 23nL of compounds dissolved in DMSO and positive control were transferred using a Pintool station (Wako, San Diego, CA). The assay plates were incubated at 37C and 5% CO2 for 2hr. After compound treatment, 4uL of CellTiter-Glo reagent (Promega Corporation, Madison, WI) was added to each well of the assay plates using Flying Reagent Dispenser (FRD, Aurora Discovery, San Diego, CA) and incubated the assay plates at room temperature for 30min. The luminescence signal was quantified using a ViewLux plate reader (Perkin Elmer, Shelton, CT).
(Quantitative high-throughput screening tests each substance at several concentrations.)
As for `CN(C)CCC[C@@]1(c2ccc(F)cc2)OCc2cc(C#N)ccc21`, the outcome was inactive.
As to `N=C(N)N1CCc2ccccc2C1`, the activity change, negative = cytotoxicity was -4.02% [at 8.39 µM] (inactive).
For the compound `CC(C)(C)C(=O)NCCCC(=O)O`, the outcome was inactive.
Consider `Cc1ccccc1C#N`, for which the outcome was inactive.
For `CC(C)(C)NCC(O)COc1cccc2c1CCC(=O)N2` (stereo not given), the call was inactive.
Still for that read-out and setting: to `CSC(=O)c1cccc2nnsc12` belongs “inactive”; to `Clc1cc(Cl)c(Cl)c(Cl)c1Cl`, “inactive”.
With `Cc1cc2c(cc1CC(=O)c1sccc1S(=O)(=O)Nc1onc(C)c1Cl)OCO2`, the outcome was inactive.
As for `CC[C@@]1(c2ccccc2)NC(=O)N(C)C1=O`, the result was inactive.
Turning to `COc1cnc(NS(=O)(=O)c2ccc(N)cc2)nc1`, the compound was classed as inactive.
Regarding `CNC(=O)c1c(I)c(NC(C)=O)c(I)c(C(=O)O)c1I`, the outcome was inactive.
`C[C@@H]1NC(=O)[C@@H](N)CNC(=O)[C@H](C2CCNC(N)=N2)NC(=O)/C(=C/NC(N)=O)NC(=O)[C@H](CNC(=O)C[C@@H](N)CCCN)NC1=O` (stereo not given in full): the activity change, negative = cytotoxicity is -0.0427% [at 0.349 µM] (inactive).
As to `Cc1cc(C)c(C)c(C)c1`, the result was inactive.
Still for that read-out and setting: to `CCCC[O][Al]([O]CCCC)[O]CCCC` belongs “inactive”; to `OCCC(F)(F)C(F)(F)C(F)(F)C(F)(F)C(F)(F)C(F)(F)F`, “inactive”; to `CCN1CCN(C(=O)N[C@@H](C(=O)N[C@@H]2C(=O)N3[C@@H]2SC(C)(C)[C@H]3C(=O)O)c2ccccc2)C(=O)C1=O`, “inactive”.
Take `O=Cc1ccccc1S(=O)(=O)O`: the compound was called inactive.
On the same count and under the same terms, to `CC(C)CC(O)Cc1ccccc1` (stereo not given) belongs “inactive”; to `CCCCCCCC(=O)N(C)C`, “inactive”; to `O=C(CCBr)N1CCN(C(=O)CCBr)CC1`, “inactive”.
The same measure, in the same setting: then `CC(C)OCCO`, with “inactive”; and `CC1(C)CC(N)CC(C)(C)N1`, with “inactive”.
With `O=C(O)CCC(=O)Nc1ccc(S(=O)(=O)Nc2nccs2)cc1`, the outcome was inactive.
As to `CC(=O)c1c(C)cc(C(C)(C)C)cc1C`, the compound was classed as inactive.
The same measure, in the same setting: then `CCCC(=O)OC`, with “inactive”; and `CC(C)(C)C(=O)CCc1ccc(Cl)cc1`, with “inactive”; and `CCCCC(O)/C=C(C)/C=C/C=C/C(=O)N1CCCC1=O` (stereo not given), with “inactive”.
As to `COc1cc(S(N)(=O)=O)cc(C(=O)O)c1OC`, the outcome was inactive.
For `COCCCOc1cc(C[C@@H](C[C@H](N)[C@@H](O)C[C@H](C(=O)NCC(C)(C)C(N)=O)C(C)C)C(C)C)ccc1OC`, the call was inactive.
For `N#Cc1ccccc1C#N`, the outcome was inactive.
The same measure, in the same setting: to `CCCCNCC` belongs “inactive”.
Regarding `CCC(=O)OCCOc1ccccc1`, the call was inactive.
Consider `NC[C@H]1O[C@H](O[C@H]2[C@H](O)[C@@H](O[C@H]3O[C@H](CO)[C@@H](O)[C@H](N)[C@H]3O)[C@H](N)C[C@@H]2N)[C@H](N)[C@@H](O)[C@@H]1O`, for which the activity change, negative = cytotoxicity is -0.176% [at 19 µM] (inactive).
`Cc1ccc(NC(N)=O)cc1`: the result was inactive.
As for `CC(=O)SCC(CC(=O)c1ccc(C)cc1)C(=O)O` (stereo not given), the call was inactive.
For the compound `CCCC(C)C(O)CC` (stereo not given), the compound was classed as inactive.
Still for that read-out and setting: then `C/C(Cl)=C/CCl`, with “inactive”; and `N#Cc1cc(NC(=O)C(=O)O)c(Cl)c(NC(=O)C(=O)O)c1`, with “inactive”.
Still for that read-out and setting: then `CC(=O)OC1CCC(C(C)(C)C)CC1` (stereo not given), with “inactive”; and `O=C(O)Cc1ccccc1Oc1ccc(Cl)cc1Cl`, with “inactive”.
